# About 79,000 compounds went through this panel and 15% of them were active in at least one assay; those are over-represented in the sample as a whole. Values without a mark were called inactive. The source made the active and inactive calls. No stated cut-off is given here; in the data, active means growth inhibition above about 70%; inactive means the rest.
# Assays:
# [1] = NCI Yeast Anticancer Drug Screen. Data for the mec2-1 strain (AID 157); conditions: S. cerevisiae mec2-1 strain, active compounds read high
# How it was run: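 Mutant yeast (mec2-1) grown with compound; growth inhibition relative to vehicle control reported.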
# [2] = NCI Yeast Anticancer Drug Screen. Data for the sgs1 mgt1 strain (AID 161);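 further: 0% = growth of cultures given vehicle only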; conditions: S. cerevisiae sgs1 mgt1 strain, active compounds read high
# How it was run: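 Percent growth inhibition was derived by comparing compound-exposed mutant yeast with vehicle-exposed cultures. The strain carries alterations in DNA damage repair.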
# [3] = NCI Yeast Anticancer Drug Screen. Data for the CLN2oe strain (AID 163);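 further: 0% = growth of vehicle-only control cultures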; conditions: S. cerevisiae CLN2oe strain, active compounds read high
# How it was run: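 Compounds are applied to yeast harbouring a defined cell-cycle control change; reduced growth compared with vehicle-treated controls gives the value.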
# [4] = NCI Yeast Anticancer Drug Screen. Data for the cln2 rad14 strain (AID 165);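 further: 0% = growth equal to vehicle treated cultures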; conditions: S. cerevisiae cln2 rad14 strain, active compounds read high
# How it was run: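 Readout is yeast growth inhibition versus vehicle-treated controls, using a strain with cln2 and rad14 alterations exposed to compound.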
# [5] = NCI Yeast Anticancer Drug Screen. Data for the bub3 strain (AID 167); conditions: S. cerevisiae bub3 mutant strain, active compounds read high
# How it was run: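 Inhibition values come from growth of compound-treated mutant yeast normalised to vehicle-treated controls.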
# [6] = NCI Yeast Anticancer Drug Screen. Data for the wt2 strain (AID 169);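 further: 0% = growth of vehicle-treated yeast cultures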; conditions: S. cerevisiae wt2 strain growth inhibition, active compounds read high
# How it was run: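 Against vehicle-treated controls, the growth of yeast exposed to each compound was compared, and the inhibition was recorded.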
# [7] = NCI Yeast Anticancer Drug Screen. Data for the mlh1 strain (AID 171);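 further: 0% = growth of vehicle-treated control cultures of the same strain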; conditions: S. cerevisiae mlh1 strain growth inhibition, active compounds read high
# How it was run: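 Measured: yeast growth. Reference: vehicle-treated controls. Organism: strain with a defined alteration affecting DNA damage repair or cell cycle control, treated with compound.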
# [8] = NCI Yeast Anticancer Drug Screen. Data for the sgs1 strain (AID 173);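 further: 0% = growth of vehicle-only control cultures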; conditions: S. cerevisiae sgs1 mutant, active compounds read high
# How it was run: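 Each compound was added to cultures of the altered yeast strain. Growth was recorded, and inhibition was derived by comparison with vehicle controls.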
# [9] = NCI Yeast Anticancer Drug Screen. Data for the mlh1 rad18 strain (AID 175); conditions: S. cerevisiae mlh1 rad18 strain growth inhibition, active compounds read high
# How it was run: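 Genetically defined yeast (DNA repair-deficient) exposed to compounds; growth inhibition determined relative to vehicle.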
# [10] = NCI Yeast Anticancer Drug Screen. Data for the rad18 strain (AID 177); conditions: S. cerevisiae rad18 mutant growth inhibition, active compounds read high
# How it was run: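 Vehicle-treated cultures served as the baseline for scoring compound-induced growth inhibition in DNA-repair-mutant yeast.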
# [11] = NCI Yeast Anticancer Drug Screen. Data for the wt1 strain (AID 149);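 further: 0% = growth of vehicle-treated wt1 cultures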; conditions: S. cerevisiae wt1 strain (SPY 50644) growth inhibition, active compounds read high
# How it was run: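 Vehicle-normalised growth inhibition; strain wt1; compound exposure.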
# [12] = NCI Yeast Anticancer Drug Screen. Data for the rad50EPP+ strain (AID 151);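 further: 0% = growth of vehicle-treated control cultures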; conditions: S. cerevisiae rad50 mutant strain, active compounds read high
# How it was run: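 Vehicle-normalised growth inhibition; rad50EPP+ yeast strain, altered in DNA damage repair, compound-treated.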
# [13] = NCI Yeast Anticancer Drug Screen. Data for the mgt1 strain (AID 153); conditions: S. cerevisiae mgt1 mutant growth inhibition, active compounds read high
# How it was run: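 Vehicle-normalized growth inhibition is determined in mgt1 yeast, a strain selected for a defined alteration in DNA repair or cell cycle control.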
# [14] = NCI Yeast Anticancer Drug Screen. Data for the rad50 strain (AID 155);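 further: 0% = growth of vehicle-only cultures of the same strain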; conditions: S. cerevisiae rad50 strain growth inhibition, active compounds read high
# How it was run: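 A DNA repair-deficient yeast mutant serves as the test organism; compound-induced growth inhibition is calculated against vehicle-treated cells.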
# [15] = NCI Yeast Anticancer Drug Screen. Data for the rad14 strain (AID 159);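 further: 0% = growth of vehicle-treated control cultures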; conditions: S. cerevisiae rad14 strain growth inhibition, active compounds read high
# How it was run: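 Vehicle-treated cultures served as the baseline for growth inhibition of a DNA repair-mutant yeast strain exposed to each compound.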
# [16] = at 5.0 µM (retest, dose inferred, filed as 0.5)
# [17] = at 50.0 µM (retest, dose inferred, filed as 5.0)
compound,measurement,setting,value
CCN(CC)CCNc1ccc(C)c2sc3ccc(O)cc3c(=O)c12,growth inhibition,[1]; at 100.0 µM,99% (active)
same,growth inhibition,[2]; [16],9%
same,growth inhibition,[2]; [17],99% (active)
same,growth inhibition,[2]; at 50.0 µM,91.7% (active)
same,growth inhibition,[3]; at 1.2 µM,39%
same,growth inhibition,[3]; at 3.7 µM,33%
same,growth inhibition,[3]; at 11.0 µM,39%
same,growth inhibition,[3]; at 33.0 µM,94% (active)
same,growth inhibition,[3]; at 100.0 µM,99% (active)
same,growth inhibition,[4]; [16],12%
same,growth inhibition,[4]; [17],98% (active)
same,growth inhibition,[4]; at 50.0 µM,90.9% (active)
same,growth inhibition,[5]; at 1.2 µM,-1%
same,growth inhibition,[5]; at 3.7 µM,10%
same,growth inhibition,[5]; [16],-1%
same,growth inhibition,[5]; at 11.0 µM,16%
same,growth inhibition,[5]; at 33.0 µM,91% (active)
same,growth inhibition,[5]; [17],99% (active)
same,growth inhibition,[5]; at 50.0 µM,91.2% (active)
same,growth inhibition,[5]; at 100.0 µM,99% (active)
same,growth inhibition,[6]; at 1.2 µM,-20%
same,growth inhibition,[6]; at 3.7 µM,-18%
same,growth inhibition,[6]; at 11.0 µM,-17%
same,growth inhibition,[6]; at 33.0 µM,98% (active)
same,growth inhibition,[6]; at 100.0 µM,98% (active)
same,growth inhibition,[7]; at 1.2 µM,45%
same,growth inhibition,[7]; at 3.7 µM,43%
same,growth inhibition,[7]; at 11.0 µM,29%
same,growth inhibition,[7]; at 33.0 µM,86% (active)
same,growth inhibition,[7]; at 100.0 µM,99% (active)
same,growth inhibition,[8]; at 1.2 µM,23%
same,growth inhibition,[8]; at 3.7 µM,32%
same,growth inhibition,[8]; at 11.0 µM,43%
same,growth inhibition,[8]; at 33.0 µM,97% (active)
same,growth inhibition,[8]; at 100.0 µM,99% (active)
same,growth inhibition,[9]; [16],12%
same,growth inhibition,[9]; [17],99% (active)
same,growth inhibition,[9]; at 50.0 µM,91% (active)
same,growth inhibition,[10]; at 1.2 µM,6%
same,growth inhibition,[10]; at 3.7 µM,5%
same,growth inhibition,[10]; at 11.0 µM,12%
same,growth inhibition,[10]; at 33.0 µM,97% (active)
same,growth inhibition,[10]; at 100.0 µM,99% (active)
CNC(=O)OCc1c(COC(=O)NC)c(C)n(-c2ccc(Br)cc2)c1C,growth inhibition,[11]; at 1.2 µM,-41%
same,growth inhibition,[11]; at 3.7 µM,-38%
same,growth inhibition,[11]; at 11.0 µM,-37%
same,growth inhibition,[11]; at 33.0 µM,-32%
same,growth inhibition,[11]; at 100.0 µM,98% (active)
same,growth inhibition,[12]; at 1.2 µM,-25%
same,growth inhibition,[12]; at 3.7 µM,-19%
same,growth inhibition,[12]; at 11.0 µM,-24%
same,growth inhibition,[12]; at 33.0 µM,-25%
same,growth inhibition,[12]; at 100.0 µM,-3%
same,growth inhibition,[13]; at 1.2 µM,-15%
same,growth inhibition,[13]; at 3.7 µM,-17%
same,growth inhibition,[13]; at 11.0 µM,-20%
same,growth inhibition,[13]; at 33.0 µM,14%
same,growth inhibition,[13]; at 100.0 µM,99% (active)
same,growth inhibition,[14]; at 1.2 µM,-15%
same,growth inhibition,[14]; at 3.7 µM,-27%
same,growth inhibition,[14]; [16],27%
same,growth inhibition,[14]; at 11.0 µM,-17%
same,growth inhibition,[14]; at 33.0 µM,-2%
same,growth inhibition,[14]; [17],46%
same,growth inhibition,[14]; at 50.0 µM,30.4%
same,growth inhibition,[14]; at 100.0 µM,91% (active)
same,growth inhibition,[1]; at 1.2 µM,-37%
same,growth inhibition,[1]; at 3.7 µM,-24%
same,growth inhibition,[1]; [16],22%
same,growth inhibition,[1]; at 11.0 µM,-23%
same,growth inhibition,[1]; at 33.0 µM,-8%
same,growth inhibition,[1]; [17],23%
same,growth inhibition,[1]; at 50.0 µM,13%
same,growth inhibition,[1]; at 100.0 µM,97% (active)
same,growth inhibition,[15]; at 1.2 µM,-23%
same,growth inhibition,[15]; at 3.7 µM,-16%
same,growth inhibition,[15]; at 11.0 µM,-7%
same,growth inhibition,[15]; at 33.0 µM,73% (active)
same,growth inhibition,[15]; at 100.0 µM,98% (active)
same,growth inhibition,[2]; [16],4%
same,growth inhibition,[2]; [17],-61%
same,growth inhibition,[2]; at 50.0 µM,78% (active)
same,growth inhibition,[3]; at 1.2 µM,-7%
same,growth inhibition,[3]; at 3.7 µM,0%
same,growth inhibition,[3]; at 11.0 µM,-1%
same,growth inhibition,[3]; at 33.0 µM,-2%
same,growth inhibition,[3]; at 100.0 µM,69%
same,growth inhibition,[4]; [16],10%
same,growth inhibition,[4]; [17],-81%
same,growth inhibition,[4]; at 50.0 µM,30%
same,growth inhibition,[5]; at 1.2 µM,-29%
same,growth inhibition,[5]; at 3.7 µM,-18%
same,growth inhibition,[5]; [16],0%
same,growth inhibition,[5]; at 11.0 µM,-18%
same,growth inhibition,[5]; at 33.0 µM,41%
same,growth inhibition,[5]; [17],-63%
same,growth inhibition,[5]; at 50.0 µM,85% (active)
same,growth inhibition,[5]; at 100.0 µM,98% (active)
same,growth inhibition,[6]; at 1.2 µM,-28%
same,growth inhibition,[6]; at 3.7 µM,-19%
same,growth inhibition,[6]; at 11.0 µM,-19%
same,growth inhibition,[6]; at 33.0 µM,-13%
same,growth inhibition,[6]; at 100.0 µM,96% (active)
same,growth inhibition,[7]; at 1.2 µM,-26%
same,growth inhibition,[7]; at 3.7 µM,-13%
same,growth inhibition,[7]; at 11.0 µM,9%
same,growth inhibition,[7]; at 33.0 µM,59%
same,growth inhibition,[7]; at 100.0 µM,97% (active)
same,growth inhibition,[8]; at 1.2 µM,15%
same,growth inhibition,[8]; at 3.7 µM,12%
same,growth inhibition,[8]; at 11.0 µM,19%
same,growth inhibition,[8]; at 33.0 µM,32%
same,growth inhibition,[8]; at 100.0 µM,96% (active)
same,growth inhibition,[9]; [16],25%
same,growth inhibition,[9]; [17],84% (active)
same,growth inhibition,[9]; at 50.0 µM,86.8% (active)
same,growth inhibition,[10]; at 1.2 µM,-19%
same,growth inhibition,[10]; at 3.7 µM,-12%
same,growth inhibition,[10]; at 11.0 µM,-5%
same,growth inhibition,[10]; at 33.0 µM,43%
same,growth inhibition,[10]; at 100.0 µM,96% (active)

# Source: PubChem BioAssay (NCI)
